Screening results as filed in PubChem.
Only some compounds are listed: those with a hit (about 2.2% of all), similar ones and a draw of the others.
PAX8 inh HTS – inhibitors of PAX8-driven TPO luciferase reporter, primary screen, RMG-I cells, single concentration; inhibition, % at 12.6 µM; 1.2% of 360,000 active; SteadyGlo, 24 h; AID 652154, 2013;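 active = mean replicate inhibition at least 60% with every replicate also reaching 60%; inconclusive = only one of the two criteria is met; inactive = mean below 60% and not all replicates reaching 60%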;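 also: luciferase light reporting Pax8 driven TPO promoter activity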
LGR2 antag – inhibitors of bursicon-induced LGR2 CRE-luciferase signal, primary screen, cell-based, HEK293, CRE-luciferase reporter, bursicon stimulation. Drosophila bursicon receptor LGR2 (rickets). bursicon-stimulated, 4 h. inhibition, % at 9.99 µM. 0.35% of 380,000 active;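 active = drop in luminescence signal, shown as inhibition above about 50% in the replicate tests, limit read from the data, passing the limit was not always enough; inconclusive = probably only some replicates passing the limit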;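 also: agonist challenge used bursicon conditioned medium at about half maximal strength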
PGC1a acetyl inh – inhibitors of PGC1a acetylation signal, primary screen, cell-based, U2OS, AlphaScreen, inhibitor mode. AlphaScreen anti-acetyl-lysine; with virally co-expressed GCN5 acetyltransferase. AID 651687, 2012. inhibition, % at 15.6 µM. 0.17% of 350,000 active;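 active = every replicate shows inhibition of at least 40%; inconclusive = mean inhibition at least 40% but some replicate below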
EWS-Fli inh – EWS/Fli-driven NR0B1 reporter inhibitors, primary screen, A673 cells, NR0B1 luciferase, luminescence, MLPCN library. 0.67% of 350,000 active. AID 651661, 2012. viability-normalised. inhibition, % at 12.6 µM;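 active = mean inhibition of at least 50% after viability correction, with every replicate also passing that limit; inconclusive = mean reaches 50% but only one of two replicates passes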;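 also: firefly luciferase signal divided by Alamar Blue viability fluorescence both relative to DMSO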
LMP1 NFkB inh – EBV LMP1-driven NF-kappaB luciferase reporter inhibitors, primary screen, cell-based, luminescence, single point. LMP1-induced NF-kappaB luciferase reporter cells. inhibition, % at 12.5 µM. 0.69% of 350,000 active; in the data active = inhibition above about 41%; inconclusive = no clear call, values can overlap the other calls
TRPM1 prom inh – inhibitors of MITF-dependent TRPM1 promoter reporter, primary screen, cell-based, SK-MEL-5, single point, luciferase | SK-MEL-5 TRPM1 promoter luciferase, 24 h | inhibition, % at 12.5 µM | AID 488899, 2010 | 0.83% of 330,000 active;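 active = mean inhibition across replicates of 60% or more, whatever share of single replicates reaches that level; inconclusive = some that reach 60%, reason not given; inactive = mean inhibition across replicates below 60%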
Large screens that a line does not name were inactive.

CO[C@H]1CN(C)C(=O)c2cc(NC(=O)Nc3cc(F)ccc3F)ccc2OC[C@@H](C)N(C(=O)c2cnccn2)C[C@@H]1C	none (no result: LMP1 NFkB inh, TRPM1 prom inh)
O=C(NC[C@@H]1CC[C@H]2[C@H](CN2S(=O)(=O)c2ccccc2[N+](=O)[O-])O1)Nc1ccccc1	none (no result: PAX8 inh HTS, LGR2 antag, LMP1 NFkB inh, TRPM1 prom inh)
CCOC(=O)c1sc(NC(=O)Cn2nnc3sc4c(c3c2=O)CCC(C(C)(C)C)C4)nc1C (configuration not stated)	PAX8 inh HTS 73
CCS(=O)(=O)N1CCCCN2[C@@H](CO)[C@@H](c3ccc(C#Cc4ccccc4OC)cc3)[C@@H]2C1	none (no result: EWS-Fli inh, LMP1 NFkB inh, TRPM1 prom inh)
O=C(c1ccncc1)N1C[C@H]2[C@@H](c3ccccc31)[C@H](CO)N2C(=O)Nc1ccccc1Cl	none (no result: LMP1 NFkB inh, TRPM1 prom inh)
Cc1noc(C)c1S(=O)(=O)Nc1ccc2c(c1)CC(=O)N([C@H](C)CO)C[C@H](C)[C@H](CN(C)Cc1ccc3c(c1)OCO3)O2	none (no result: LMP1 NFkB inh, TRPM1 prom inh)
CC(C)OC(=O)c1ccc(NCc2cc(O)ccc2O)cc1	EWS-Fli inh 69 (no result: LGR2 antag)
C[C@H]1CCCCO[C@H](CN(C)Cc2ccccc2)[C@@H](C)CN([C@@H](C)CO)C(=O)c2cc(NC(=O)Nc3ccc(C(F)(F)F)cc3)ccc2O1	PAX8 inh HTS 120.1 (no result: LMP1 NFkB inh, TRPM1 prom inh)
O=C(CC1CC1)N1[C@H](CO)[C@H](c2ccccc2)C12CN(S(=O)(=O)c1ccccc1)C2	none (no result: LMP1 NFkB inh, TRPM1 prom inh)
C[C@@H]1CN([C@@H](C)CO)S(=O)(=O)c2ccc(C#C[C@@H](C)O)cc2O[C@H]1CN(C)Cc1ccc(-c2ccccc2)cc1	PAX8 inh HTS 92 (no result: LMP1 NFkB inh, TRPM1 prom inh)
COc1ccc(-c2cc(C(=O)Nc3cccc(O)c3)no2)cc1	EWS-Fli inh 69
COc1ccc(-c2ccc3c(c2)[C@@H]2[C@@H](CCN2C(=O)c2ccc(F)cc2)[C@@H](CO)N3C)cc1	none (no result: LMP1 NFkB inh, TRPM1 prom inh)
O=C(Cn1ccc(C(F)(F)F)n1)Nc1cccc(S(=O)(=O)N2CCCCC2)c1	LMP1 NFkB inh 53
CNC[C@H]1Oc2c(NC(=O)Nc3ccccc3)cccc2C(=O)N([C@H](C)CO)C[C@@H]1C	PAX8 inh HTS 72.7 (no result: LMP1 NFkB inh, TRPM1 prom inh)
CCCCCc1cc(=O)oc2c(C(CCN(CC)CC)c3ccc(N(C)C)cc3)c(OC)cc(OC)c12 (configuration not stated)	PAX8 inh HTS inconclusive, TRPM1 prom inh 89
CC(=O)N1N=C(c2ccc(C(C)(C)C)cc2)OC1(C)C	PAX8 inh HTS 70 (no result: PGC1a acetyl inh)
CCCCC1Cc2[nH]c(=S)[nH]c(=O)c2C(c2ccc3ccccc3c2)O1 (configuration not stated)	none (no result: PGC1a acetyl inh, LMP1 NFkB inh, TRPM1 prom inh)
CNC(=O)C[C@@H]1CC[C@@H]2[C@@H](COc3ccc(NC(=O)c4ccccc4F)cc3C(=O)N2C)O1	none (no result: LMP1 NFkB inh, TRPM1 prom inh)
C[C@@H]1CN([C@H](C)CO)C(=O)c2cccc(NC(=O)c3cnccn3)c2O[C@H]1CN(C)S(=O)(=O)c1ccc(F)cc1	none (no result: PAX8 inh HTS, LMP1 NFkB inh, TRPM1 prom inh)
CN(C)CC(=O)N1CCCCN2[C@@H](CO)[C@@H](c3ccc(/C=C/c4ccccc4)cc3)[C@@H]2C1	PAX8 inh HTS 72 (no result: LMP1 NFkB inh, TRPM1 prom inh)
C[C@@H]1CCCCO[C@@H](CN(C)Cc2ccc(C(F)(F)F)cc2)[C@@H](C)CN([C@H](C)CO)C(=O)c2cc(NC(=O)Nc3ccc(C(F)(F)F)cc3)ccc2O1	none (no result: LMP1 NFkB inh, TRPM1 prom inh)
COCCNC(=O)c1cc2c(c(-c3cccc(-c4cccc(OC)c4)c3)n1)[C@H](CCO)N(S(=O)C(C)(C)C)C2 (some centres not stated)	none (no result: LMP1 NFkB inh, TRPM1 prom inh)
COc1ccc(NC(=O)N(C)C[C@H]2Oc3ccc(NC(=O)Cc4cn(C)c5ccccc45)cc3C(=O)N([C@H](C)CO)C[C@H]2C)cc1	none (no result: PAX8 inh HTS, LMP1 NFkB inh, TRPM1 prom inh)
Cn1c(=O)c([N+](=O)[O-])c(Cl)c2ccccc21	PAX8 inh HTS 101, EWS-Fli inh 61, TRPM1 prom inh 95
CC(=O)Nc1cc(C(C)C)c(O)c(C(C)C)c1	none (no result: PAX8 inh HTS, EWS-Fli inh)
COc1ccc(NC(=O)Cn2ncc(Cl)c(Cl)c2=O)cc1S(=O)(=O)N1CCOCC1	PAX8 inh HTS 83
CO[C@H]1CN(C)C(=O)c2ccc(NC(=O)Nc3ccccc3)cc2OC[C@H](C)N(CC2CC2)C[C@H]1C	none (no result: PAX8 inh HTS, LMP1 NFkB inh, TRPM1 prom inh)
O=C(Nc1cccc(Cl)c1)N1[C@@H]2CNC[C@H]1C2c1ccc(-c2ccccc2)cc1 (some centres not stated)	none (no result: PAX8 inh HTS, PGC1a acetyl inh, EWS-Fli inh, LMP1 NFkB inh, TRPM1 prom inh)
O=[N+]([O-])c1cc(-c2ccccc2)cc([N+](=O)[O-])c1O	none (no result: PAX8 inh HTS)
COc1ccccc1CN1C(=O)c2ccccc2[C@](Cc2ccccc2I)(C(=O)NCc2ccccc2)[C@@H]1c1ccc(CO)cc1	none (no result: LGR2 antag, LMP1 NFkB inh, TRPM1 prom inh)
COc1ccc(C(C(=O)NC2CCCCC2)N(C(=O)CCl)c2cccc(Cl)c2)cc1 (configuration not stated)	PAX8 inh HTS 115, EWS-Fli inh 53, TRPM1 prom inh 88 (no result: LGR2 antag, PGC1a acetyl inh)
Cc1cccc(OCC(=O)Nc2ccc3c(c2)nc(CCN2CCN(c4ccccn4)CC2)n3C)c1	PAX8 inh HTS 71 (no result: EWS-Fli inh)
COc1ccccc1C#Cc1ccc2c(c1)O[C@@H](CN(C)Cc1cccnc1)[C@H](C)CN([C@@H](C)CO)S2(=O)=O	PAX8 inh HTS 68, PGC1a acetyl inh 44 (no result: LMP1 NFkB inh, TRPM1 prom inh)
Cc1noc(C)c1S(=O)(=O)Nc1ccc2c(c1)C(=O)N([C@H](C)CO)C[C@H](C)[C@H](CN(C)C(=O)c1ccccc1)OCCCC[C@H](C)O2	none (no result: LMP1 NFkB inh, TRPM1 prom inh)
COc1cccc(NC(=O)CN2CCN(S(=O)(=O)c3ccc(F)cc3)CC2)c1	none (no result: PAX8 inh HTS)
C[C@@H]1CN([C@@H](C)CO)C(=O)Cc2cc(NC(=O)CCC(F)(F)F)ccc2O[C@H]1CN(C)Cc1ccc(-c2ccccc2)cc1	PAX8 inh HTS 100 (no result: LMP1 NFkB inh, TRPM1 prom inh)
Cc1ccc(S(=O)(=O)N2CCC[C@H]2C(=O)Nc2ccccc2C)cc1	LMP1 NFkB inh 70
O=C(COC(=O)c1ccccc1)NC1CCCC1	none
Cc1cc(C)c[n+](C2=C([O-])c3ccccc3C(=O)/C2=N\S(=O)(=O)c2cccs2)c1	TRPM1 prom inh 105 (no result: PGC1a acetyl inh)
COc1cccc(/C=N/NC(=O)CN2CC(c3ccccc3)CC2=O)c1OC (configuration not stated)	LMP1 NFkB inh 75, TRPM1 prom inh 94 (no result: LGR2 antag, PGC1a acetyl inh)
O=C(COC(=O)/C=C/C(=O)OCC(=O)NC12CC3CC(CC(C3)C1)C2)NC12CC3CC(CC(C3)C1)C2	TRPM1 prom inh 76.0 (no result: EWS-Fli inh)
CCCNC(=O)Nc1ccc2c(c1)C(=O)N(C)C[C@H](OC)[C@H](C)CN(C(C)=O)[C@H](C)CO2	none (no result: LMP1 NFkB inh, TRPM1 prom inh)
C=CC[C@@H](CC(=O)N(CCO)Cc1ccccc1)C(=O)N[C@H](C)COC(=O)[C@@H](CC=C)Cc1ccc(F)cc1	none
